We go through eight compounds from PubChem BioAssay.

Activity calls are given as the source filed them.

A short description of assay [1]: E. coli DRC41 culture turbidity changes, primary screen, E. coli filamentation inducer project, strain DRC41, OD650, 48 h (AID 1152).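 Also: E. coli MC1000 strain DRC41 lacking acrAB efflux pump and sulA.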 The settings on record: E. coli DRC41 (acrAB sulA), higher = more signal, called active from +8 up or from −8 down.
Assay [2] is described as follows: small-molecule binders of probe aLefty1, primary screen, biochemical, small-molecule microarray, 635/667 nm fluorescence (AID 1153).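 Also: score merges spot fluorescence with signal-to-noise ratio from the scanned slide images.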 The settings on record: higher = more signal.
Assay [3] in a line: PSAC antagonists in infected red cells, primary screen, cell-based, P. falciparum Indochina, OD700, 1 h (AID 1154). The following applies: P. falciparum Indochina infected RBC osmotic lysis, higher = more signal, called active from +8 up or from −8 down.
The nature of assay [4]: PSAC antagonists in infected red cells, primary screen, cell-based, P. falciparum Indochina, OD700, 2 h (AID 1155).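 Also: lysis reports solute entry through the parasite surface anion channel PSAC; channel blockers reduce lysis of infected cells.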 The settings on record: P. falciparum Indochina infected erythrocytes, osmotic lysis OD700; higher = more signal, called active from +8 up or from −8 down.
Assay [5] in a line: osmotic lysis modulators in infected erythrocytes, primary screen, PSAC antagonist project, cell-based, P. falciparum Indochina, OD700, 3 h (AID 1156). The settings on record: higher = more signal, called active from +8 up or from −8 down.
Assay [6] is described as follows: PSAC antagonists in infected red cells, primary screen, cell-based, P. falciparum Indochina, OD700, 18 h (AID 1157). The following applies: P. falciparum Indochina infected erythrocytes, osmotic lysis OD700, 18 h; higher = more signal, called active from +8 up or from −8 down.
A short description of assay [7]: modulators of S6 phosphorylation in cells, primary screen, cell-based, A549, cytoblot, luminescence, serum-stimulated (AID 1158).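 Also: serum-stimulated A549 lung adenocarcinoma cells; signal is phosphorylated S6 detected by cytoblot immunostaining with HRP secondary.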 The following applies: A549 phospho-S6 cytoblot, 5 h, higher = more signal.
Assay [8] deals with NADPH oxidase 2 (Homo sapiens) (UniProt P04839). The experiment in a line: NOX2-dependent H2O2 signal modulators, primary screen, NOX inhibitor project, cell-based, HEK293-NOX2, PMA-stimulated, Amplex Red fluorescence (AID 1159). Also: test concentration not given here. The settings on record: 45 min, higher = more signal, called active from +8 up or from −8 down.
NADPH oxidase 2 (Homo sapiens), sequence (P04839 whole entry, looked up): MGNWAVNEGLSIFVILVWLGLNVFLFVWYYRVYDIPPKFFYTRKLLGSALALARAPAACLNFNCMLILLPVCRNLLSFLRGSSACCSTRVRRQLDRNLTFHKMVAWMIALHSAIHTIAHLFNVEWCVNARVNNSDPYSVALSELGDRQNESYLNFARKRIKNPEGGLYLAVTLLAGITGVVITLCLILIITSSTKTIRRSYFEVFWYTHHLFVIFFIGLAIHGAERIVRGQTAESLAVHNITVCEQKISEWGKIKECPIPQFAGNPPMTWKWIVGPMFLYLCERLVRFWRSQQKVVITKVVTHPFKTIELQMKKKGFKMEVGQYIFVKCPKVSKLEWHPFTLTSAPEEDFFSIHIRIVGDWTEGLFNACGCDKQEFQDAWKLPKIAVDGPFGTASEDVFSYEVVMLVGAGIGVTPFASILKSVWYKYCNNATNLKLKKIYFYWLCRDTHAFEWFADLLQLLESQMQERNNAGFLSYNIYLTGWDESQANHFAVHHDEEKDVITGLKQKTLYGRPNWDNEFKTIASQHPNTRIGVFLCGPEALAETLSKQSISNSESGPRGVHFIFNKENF
For assay [9], the target named is NADPH oxidase 4 (Homo sapiens) (UniProt Q9NPH5). The experiment in a line: NOX4-dependent H2O2 signal modulators, primary screen, NOX inhibitor project, cell-based, HEK293-NOX4, tetracycline-induced, Amplex Red fluorescence (AID 1160). The settings on record: 45 min, higher = more signal, called active from +8 up or from −8 down.
NADPH oxidase 4 (Homo sapiens), sequence (Q9NPH5 whole entry, looked up): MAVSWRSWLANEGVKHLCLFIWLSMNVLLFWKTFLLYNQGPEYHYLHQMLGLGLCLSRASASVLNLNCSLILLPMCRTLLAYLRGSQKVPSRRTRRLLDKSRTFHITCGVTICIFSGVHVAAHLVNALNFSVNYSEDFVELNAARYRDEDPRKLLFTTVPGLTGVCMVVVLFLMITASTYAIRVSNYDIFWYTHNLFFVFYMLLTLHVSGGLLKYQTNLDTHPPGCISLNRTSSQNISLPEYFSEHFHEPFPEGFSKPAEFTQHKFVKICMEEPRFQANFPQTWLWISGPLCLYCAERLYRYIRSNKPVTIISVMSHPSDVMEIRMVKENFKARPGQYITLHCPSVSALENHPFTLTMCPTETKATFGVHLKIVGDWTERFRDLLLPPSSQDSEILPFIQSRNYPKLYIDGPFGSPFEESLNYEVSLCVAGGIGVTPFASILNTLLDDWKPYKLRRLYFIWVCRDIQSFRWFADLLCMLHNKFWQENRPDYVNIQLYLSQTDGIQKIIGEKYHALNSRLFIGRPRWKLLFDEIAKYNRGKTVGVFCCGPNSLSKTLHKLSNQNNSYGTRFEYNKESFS
In assay [10] the target is NADPH oxidase 5 (Homo sapiens) (UniProt Q96PH1). The experiment in a line: NOX5-dependent H2O2 signal modulators, primary screen, NOX inhibitor project, cell-based, HEK293-NOX5, Amplex Red fluorescence (AID 1161). The following applies: HEK293-NOX5, ionomycin, 45 min, higher = more signal.
NADPH oxidase 5 (Homo sapiens), sequence (Q96PH1 whole entry, looked up): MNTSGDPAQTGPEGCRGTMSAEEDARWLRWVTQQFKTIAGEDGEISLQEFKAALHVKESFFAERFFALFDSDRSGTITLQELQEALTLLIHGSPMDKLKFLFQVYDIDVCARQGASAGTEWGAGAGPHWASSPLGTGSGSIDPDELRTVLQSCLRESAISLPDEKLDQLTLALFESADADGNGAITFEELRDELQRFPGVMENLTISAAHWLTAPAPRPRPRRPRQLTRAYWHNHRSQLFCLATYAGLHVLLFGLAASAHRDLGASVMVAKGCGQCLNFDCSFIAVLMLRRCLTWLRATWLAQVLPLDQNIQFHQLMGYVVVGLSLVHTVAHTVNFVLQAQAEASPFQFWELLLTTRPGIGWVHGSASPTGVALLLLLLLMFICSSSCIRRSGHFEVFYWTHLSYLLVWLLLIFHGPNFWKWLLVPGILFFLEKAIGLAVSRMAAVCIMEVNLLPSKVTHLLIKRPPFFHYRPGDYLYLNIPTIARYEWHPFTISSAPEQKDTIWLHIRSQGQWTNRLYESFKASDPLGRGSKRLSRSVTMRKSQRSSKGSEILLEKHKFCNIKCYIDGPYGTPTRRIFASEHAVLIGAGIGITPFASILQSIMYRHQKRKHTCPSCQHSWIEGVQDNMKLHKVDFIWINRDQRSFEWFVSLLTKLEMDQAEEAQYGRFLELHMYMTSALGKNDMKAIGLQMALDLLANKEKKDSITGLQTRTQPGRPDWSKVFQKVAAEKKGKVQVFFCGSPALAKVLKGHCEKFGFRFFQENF
Assay [11] can be described thus: A549 cell viability effects, profiling panel, calcein-AM fluorescence, 48 h, basal (AID 1162). Also: test concentration not given here. The settings on record: higher = more signal.
Assay [12] is described as follows: adipocyte viability effects, profiling panel, cell-based, 3T3-L1 adipocytes, calcein-AM fluorescence, 48 h, basal (AID 1163). Also: test concentration not given here. The settings on record: 3T3-L1 adipocytes viability, higher = more signal.
The nature of assay [13]: HepG2 cell viability effects, profiling panel, calcein-AM fluorescence, 48 h, basal (AID 1164). Also: test concentration not given here. The following applies: higher = more signal.
Assay [14] can be described thus: MM1S cell viability effects, profiling panel, calcein-AM fluorescence, 48 h, basal (AID 1165).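 Also: viability of MM1S multiple myeloma cells under basal unstimulated conditions; test concentration not given here.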 The settings on record: higher = more signal.
A short description of assay [15]: basal RPMI8226 viability, no added stimulus, profiling panel, cell-based, calcein-AM fluorescence, 48 h, PK04 Diversity Set (AID 1166).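 Also: cells grown under basal conditions without added stimulus; test concentration not given here.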 The following applies: RPMI8226 myeloma viability, higher = more signal.
Assay [16] in a line: basal HepG2 mitochondrial membrane potential changes, profiling panel, cell-based, JC-1 fluorescence, 24 h, 100 nL compound (AID 1167). Also: test concentration not given here. The settings on record: higher = more signal.
Assay [17] is described as follows: basal 3T3-L1 adipocyte mitochondrial potential changes, profiling panel, cell-based, JC-1 fluorescence, 3T3-L1 adipocytes, 24 h, 100 nL compound (AID 1168). Also: test concentration not given here. The settings on record: JC-1 mitochondrial fluorescence, higher = more signal, called active from +8 up or from −8 down.
Assay [18] in a line: basal RPMI8226 mitochondrial membrane potential changes, profiling panel, cell-based, JC-1 fluorescence, 24 h, 100 nL compound (AID 1169). Also: test concentration not given here. The following applies: RPMI8226 myeloma, JC-1 mitochondrial potential fluorescence, higher = more signal.
A short description of assay [19]: basal MM1S mitochondrial membrane potential changes, profiling panel, cell-based, JC-1 fluorescence, 24 h, 100 nL compound (AID 1170). Also: test concentration not given here. The settings on record: higher = more signal.
Assay [20] is described as follows: A549 lung cancer cell viability effects, profiling panel, resazurin fluorescence, 24 h, PK04 Diversity Set (AID 1171). Also: test concentration not given here. The settings on record: higher = more signal, called active from +8 up or from −8 down. A general note: The colour change of resazurin is a common sign of viable cells or microbes.

Regarding `COC(=O)[C@@]1(Cc2ccccc2)[C@H]2c3cc(C(=O)N4CCCC4)n(Cc4ccc(C(F)(F)F)nc4)c3C[C@H]2CN1C(=O)c1ccccc1`, the z-score in assay [1] was -1.31 (inactive); in [3], 2.24 (inactive); in [4], 0.145 (inactive); in assay [5] it was 1.45 (inactive); in assay [6] it was 0.444 (inactive); in assay [7], -0.467. Also, the z-score in [8] was 0.262 (inactive); in assay [9], 0.396 (inactive); in [10] it was -3.03; in assay [11], -0.567; in assay [12], 1.88; in assay [13], -0.499. Moreover, the z-score in [14] was -0.331; in [15], -1.59; in assay [16], 1.5; in assay [17], -0.657 (inactive); in assay [18], -0.561; in [19] it was -0.796. For the same compound, the z-score in assay [20] is 0.263 (inactive). Besides, the composite z-score in [2] was found to be 0.689.

In the case of `CC(=O)c1ccc(C(O)C2C=CC3C(=O)N(C)C(=O)C3N2NC(=O)OC(C)(C)C)cc1` (stereo not given), the z-score is -1.33 (inactive) in assay [1]; 1.24 (inactive) in assay [3]; 0.957 (inactive) in assay [4]; 0.0395 (inactive) in assay [5]; 0.95 (inactive) in [6]; -1.51 in assay [7]. The z-score is -0.455 (inactive) in assay [8]; -1.57 (inactive) in assay [9]; -1.01 in assay [10]; -1.02 in assay [11]; -0.701 in assay [12]; -0.831 in assay [13]. Further, the z-score in assay [14] is -0.682; in [15], -0.193; in assay [16] it was -1.29; in assay [17] it was -0.82 (inactive); in assay [18], -0.539; in assay [19], 0.485. Further, in assay [20], the z-score was -0.659 (inactive). This compound registered a composite z-score in assay [2] of 0.186.

In the case of `CN1C=C(C(=O)OCCS(C)(=O)=O)C(C(=O)OCCS(C)(=O)=O)=CC(CCCO)=CC1c1ccc(CN2CCCC2)cc1` (stereo not given), the z-score in [1] is 0.0837 (inactive); in assay [3], 1.39 (inactive); in assay [4], -0.162 (inactive); in assay [5] it was -0.203 (inactive); in assay [6] it was 0.0374 (inactive); in assay [7], -0.0029. Also, the z-score in assay [8] is 0.526 (inactive); in assay [9], 0.0702 (inactive); in assay [10], -1.65; in assay [11], 1.46; in assay [12], -2.48; in assay [13], 1.81. Further, the z-score is 0.101 in assay [14]; -0.268 in assay [15]; 1.82 in assay [16]; -0.469 (inactive) in [17]; 1.33 in assay [18]; -0.394 in assay [19]. Also, in assay [20], the z-score was 0.0251 (inactive). Also, the composite z-score in assay [2] was 0.546.

`CC(c1ccccc1)C(O)C1C=CC2C(=O)N(c3ccccc3)C(=O)C2N1Nc1ccc(C#N)cc1` (stereo not given): the z-score is 1.16 (inactive) in assay [1]; 14 (active) in assay [3]; 1.58 (inactive) in assay [4]; 0.832 (inactive) in assay [5]; 0.264 (inactive) in [6]; 1.38 in [7]. For the same compound, the z-score is -1.9 (inactive) in assay [8]; -4.04 (inactive) in assay [9]; -2.65 in assay [10]; 1.71 in [11]; -0.582 in assay [12]; 1.49 in assay [13]. Moreover, the z-score was 0.401 in [14]; -0.0442 in assay [15]; -0.372 in [16]; 0.0393 (inactive) in assay [17]; -0.0416 in assay [18]; 0.222 in assay [19]. Further, the z-score in [20] was 0.413 (inactive). In assay [2], the composite z-score came to 0.379.

Take `C=CC[C@]1(C(=O)OC)N=C(c2ccc(OCCCO)cc2)O[C@H]1c1ccccc1N=[N+]=[N-]`: the z-score in assay [1] is -0.908 (inactive); in assay [3] it was 30.3 (active); in assay [4] it was 26.5 (active); in assay [5], 5.34 (inactive); in assay [6] it was 4.92 (inactive); in assay [7], 0.26. Also, the z-score in assay [8] was -1.89 (inactive); in [9], 0.988 (inactive); in [10] it was -0.21; in assay [11], -1.22; in assay [12], 0.617; in [13], -0.491. The z-score was -0.54 in assay [14]; -2.37 in assay [15]; 0.54 in [16]; 0.147 (inactive) in assay [17]; -1.13 in [18]; 0.676 in assay [19]. Moreover, in assay [20], the z-score is -1.6 (inactive). In addition, in [2], the composite z-score was found to be 1.06.

Regarding `COCCOC(=O)N1C(=O)[C@@]2(c3cc(C#CCC(C(=O)OC)C(=O)OC)ccc31)[C@H](C(=O)N1CCc3cc(OC)c(OC)cc3C1)[C@H]1C(=O)O[C@H](c3ccccc3)[C@H](c3ccccc3)N1[C@@H]2c1ccc(O)cc1`, the z-score was -0.0961 (inactive) in [1]; 0.577 (inactive) in assay [3]; 0.524 (inactive) in assay [4]; -0.5 (inactive) in [5]; 0.0513 (inactive) in [6]; -0.111 in assay [7]. The z-score in [8] is 1.91 (inactive); in assay [9], 0.862 (inactive); in assay [10], 0.912; in assay [11] it was 0.373; in assay [12] it was 0.643; in assay [13], 0.391. Besides, the z-score is -0.422 in assay [14]; -1.54 in [15]; 0.448 in [16]; -0.216 (inactive) in assay [17]; 0.109 in assay [18]; 0.516 in assay [19]. In addition, the z-score in [20] is 0.0392 (inactive). In addition, the composite z-score in [2] turned out to be 0.191.

With `C/C=C/CN(C(=O)C#Cc1ccccc1)[C@H](CO[Si](C)(C)C(C)(C)C)c1ccccc1`, the z-score in assay [1] was 2.64 (inactive); in assay [3], 0.567 (inactive); in assay [4] it was -0.912 (inactive); in assay [5], -0.509 (inactive); in assay [6] it was -1.83 (inactive); in assay [7], 1.52. The z-score in [8] was 0.405 (inactive); in assay [9] it was 0.123 (inactive); in assay [10] it was -0.373; in assay [11], -0.21; in assay [12], 1.45; in assay [13], -0.488. Further, the z-score was -2.38 in [14]; -3.4 in assay [15]; 2.31 in assay [16]; 1.37 (inactive) in assay [17]; -0.522 in assay [18]; -0.0851 in [19]. Besides, the z-score in assay [20] is 0.365 (inactive). Besides, the composite z-score in assay [2] was -0.324.

On to `NC(=O)NCC#Cc1ccc2c(c1)[C@]1(C(=O)N2)[C@H](C(=O)Nc2nc3ccccc3s2)[C@H]2C(=O)O[C@H](c3ccccc3)[C@H](c3ccccc3)N2[C@@H]1c1ccc(OCCO)cc1`, for which the z-score in [1] was 0.197 (inactive); in [3] it was 1.93 (inactive); in assay [4], 1.1 (inactive); in assay [5], -0.166 (inactive); in [6] it was 0.737 (inactive); in assay [7], 0.169. In addition, the z-score in assay [8] is 0.681 (inactive); in [9], 0.611 (inactive); in assay [10] it was 0.715; in assay [11], -0.163; in assay [12], 0.466; in assay [13], -1.43. In addition, the z-score in assay [14] is -0.231; in assay [15] it was -0.349; in assay [16] it was -3.18; in assay [17] it was 0.272 (inactive); in [18], -1.14; in assay [19], -1.88. Also, in [20], the z-score was 0.767 (inactive). For the same compound, the composite z-score in [2] was 0.309.
